Out of some 63,000 compounds screened, about 1,100 (1.7%) were called active. The full list was thinned out, with actives kept by preference. Results with a measured potency or affinity are listed apart. Unmarked numbers belong to inactive results. Rule as the data show it: active = cytotoxicity above about 50%; inactive = the rest.

The nature of the assay: HPDE-C7 pancreatic duct cell viability loss – fluorescence, HTS (AID 430).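 Also: cells exposed to compound for 48 hours before viability readout; 0% = vehicle and 100% = reference cytotoxic drug.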 Conditions: HPDE-C7 pancreatic duct cells viability, at 10 µM, hits give high values.
Take `O=S(=O)(Nc1ccc2c(c1)OCO2)c1cccs1`: the cytotoxicity was 15.6%. `CCCc1nc2ccccc2c(C(=O)OC2CCOC2=O)c1CC` (stereo unspecified): the cytotoxicity is -7.5%.

With `CCCCNC(=O)CS(=O)Cc1nc(-c2cccc(C)c2)oc1C` (stereo unspecified), the cytotoxicity was 0.4%. Turning to `O=C(O)C1C2C=CC3(CN(Cc4ccccn4)C(=O)C13)O2` (stereo unspecified), the cytotoxicity was 63.6% (active).

As for `Cc1ccc(-n2c(Cn3cnc4ccccc43)nnc2SCC(=O)O)cc1`, the cytotoxicity was -16.2%. For `Cc1ccccc1-n1c(N)cc(=O)[nH]c1=S`, the cytotoxicity was -2.2%. `NS(=O)(=O)c1ccc(Nc2nc(-c3ccc(O)cc3)cs2)cc1`: the cytotoxicity is -1.2%.

As to `COCCNC(=O)c1cc2c(=O)n3cccc(C)c3nc2n1C`, the cytotoxicity is 52.8% (active).

In the case of `COC(=O)C1=C(C)N(c2ccc(F)c(Cl)c2)C(=O)C1`, the cytotoxicity was -5.3%. On to `C=C(C)COc1ccc(-c2[nH]ncc2Oc2ccccc2OCC)c(O)c1`, for which the cytotoxicity was 86% (active). For `c1ccc(CCn2nnnc2C(c2cccs2)N2CCOCC2)cc1` (stereo unspecified) the value was 3.6%; for `O=C(O)C1C2CCC(O2)C1C(=O)NCCC1=CCCCC1` (stereo unspecified), 21.4%; for `O=C(N1CCOCC1)N1CCN(Cc2ccccc2)CC1`, 4.1%.

Turning to `CC1(C)C(c2cccs2)=NC(c2ccccc2)N1O` (stereo unspecified), the cytotoxicity was -25.9%. `O=C(O)CCC(=O)N1CCc2cc(S(=O)(=O)N3CCN(c4ccc(F)cc4)CC3)ccc21`: the cytotoxicity is 3.1%.

As to `COCc1cc(=O)[nH]c(Nc2nc3ccccc3o2)n1`, the cytotoxicity was 34.6%. In the case of `Cc1nc(SCC(=O)NCc2ccco2)c2c3c(sc2n1)CCCC3`, the cytotoxicity was -4.3%. As for `CCOC(=O)c1cccc(NC(=O)CSc2nnc(-c3cccnc3)n2CC)c1`, the cytotoxicity is -5.8%.

On to `Cc1cccc(S(=O)(=O)c2c(N)n(/N=C/c3ccco3)c3nc4ccccc4nc23)c1`, for which the cytotoxicity was 26.6%.

In the case of `Cn1c(=O)c2c(SCC(=O)N3CCC(Cc4ccccc4)CC3)nc(C3CC3)nc2n(C)c1=O`, the cytotoxicity was -3.8%. The same measure for `O=C(NCCc1c[nH]c2ccccc12)c1ccc(S(=O)(=O)NCc2ccco2)cc1`: 51.9% (active); for `CCOC(=O)c1ccc(Oc2nc(NC)nc(SC)n2)cc1`: -15.9%.

Turning to `CCCSc1nc2c(cnn2-c2ccccc2)c(=O)[nH]1`, the cytotoxicity was -0.6%. In the case of `CCC(=O)Nc1nonc1-c1nc2ccccc2n1CC(C)C`, the cytotoxicity was 25.7%.

Take `O=C(Nc1ccc2c(c1)OCCO2)C1CCN(S(=O)(=O)c2ccc(Br)s2)CC1`: the cytotoxicity is 6.5%.

For the molecule `CCOC(=O)Cc1cc(=O)n(-c2nc3ccccc3s2)[nH]1`, the cytotoxicity is 75.9% (active). As for `Cc1ccc(NC(=O)CSC2=C(C#N)C(c3ccco3)C3=C(CC(C)(C)CC3=O)N2)cc1` (stereo unspecified), the cytotoxicity is 57.2% (active). For `Cc1cccc(N2C(=O)SC(N(C)c3ccccc3)C2=O)c1` (stereo unspecified) the value was -8.6%; for `CCN(CC)C(c1ccc(C)cc1)c1nnnn1C1CCCCC1` (stereo unspecified), -25.4%; for `Cc1cc(C)n2c(Br)c(CSc3nc4ccccc4o3)nc2n1`, 3.3%. As to `O=c1[nH]c2cc3c(cc2cc1CN(CCCO)Cc1nnnn1Cc1ccc(F)cc1)OCO3`, the cytotoxicity was -1.2%. Turning to `Cc1ccc2c(c1)CC1(CN2C)C(=O)OC2(CCCCC2)OC1=O`, the cytotoxicity was -5.7%. Take `CCCN(CCO)Cc1cccc(Cl)c1`: the cytotoxicity was 6.6%.

`ONC(=Nc1ccccc1)C(=Nc1ccccc1)NO`: the cytotoxicity was 0.4%. Consider `CCCOc1ccccc1C1CC(=O)Nc2cc3c(cc21)OCO3` (stereo unspecified), for which the cytotoxicity was 54.1% (active). For `COCC(C)NC(=O)c1cc(-c2ccc(OC)c(OC)c2)on1` (stereo unspecified) the value was -3%; for `CC(=O)Nc1nc2ccc(Br)cc2s1`, -11.8%. As for `COc1ccc(S(=O)(=O)C(C#N)c2nc3ccccc3nc2N2CCCCC2)cc1` (stereo unspecified), the cytotoxicity was -10.2%.

Take `CCn1c(=N)c(C(N)=O)cc2c(=O)n3cccc(C)c3nc21`: the cytotoxicity is 3.5%. For `COC(=O)c1ccc(CSc2nnc(Nc3ccccc3OC)s2)o1` the value was 43.6%. On to `Cn1c(CNc2ccc(Cl)cc2)nc2ccccc21`, for which the cytotoxicity was -13%. As for `CC1=C(C)SC(=C(C#N)c2nnc(N3CCOCC3)n2-c2ccccc2)S1`, the cytotoxicity is 23.4%. Regarding `Cc1ccccc1-c1nn2c(-c3ccccc3)nnc2s1`, the cytotoxicity was -0.8%. Regarding `Clc1ccccc1-c1nnn(Cc2ccc(-c3nn[nH]n3)cc2)n1`, the cytotoxicity was -10.8%. Turning to `CCN(CC)C(=O)CSc1nc(C)cc(-c2cccs2)c1C#N`, the cytotoxicity was 9.8%.

Regarding `CC(=O)c1ccc(Oc2cc(C)nc(-n3nc(C)cc3C)n2)cc1`, the cytotoxicity is 60.3% (active). For `COc1ccc(N2CCN(C(=O)c3ccc(S(=O)(=O)N4CCOCC4)cc3)CC2)cc1`, the cytotoxicity is 3.1%. `CCOc1ccc(-c2ncncc2-c2ccc(OC)cc2)c(O)c1`: the cytotoxicity was -11.9%. As to `O=C(O)c1ccc(S(=O)(=O)c2ccc3c(c2)C(=O)N(CC2CCCO2)C3=O)cc1` (stereo unspecified), the cytotoxicity is -5.6%. On to `CCOC(=O)N1CCN(c2c(-c3ccccc3)c3cc(Cl)ccc3[nH]c2=O)CC1`, for which the cytotoxicity was 7.4%.

On to `CSc1nc(N)nc(SCC(=O)C23CC4CC(CC(C4)C2)C3)c1C#N`, for which the cytotoxicity was 74% (active). Consider `CCOC(=O)CSC1=C(C#N)C(c2sccc2C)CC(=O)N1` (stereo unspecified), for which the cytotoxicity was 63.5% (active). Consider `O=C(c1ccco1)N1CCN(c2ncnc3c2cnn3-c2ccccc2)CC1`, for which the cytotoxicity is -6.3%. `Cc1nn(Cc2ccc(Cl)c(Cl)c2)c(C)c1NC(=O)c1cc(-c2ccc3c(c2)OCO3)on1`: the cytotoxicity is 54.7% (active). As for `CCCCOCCCNC(=O)c1c(-c2ccccc2)noc1C`, the cytotoxicity was 6.3%. Regarding `CCN(CC)CCNc1nc(-c2ccco2)c2c(c1C#N)CC(C)(C)OC2`, the cytotoxicity was -14.1%.

`COc1ccc(-c2nnc(NC(=O)c3ccc(S(=O)(=O)N4CCc5ccccc5C4)cc3)o2)cc1`: the cytotoxicity is 40.7%.

With `O=C(Cc1ccc(Cl)cc1)Nc1ccc(N2CCN(C(=O)c3ccco3)CC2)c(Cl)c1`, the cytotoxicity was 19.6%. On to `CC1CCCCN1CCn1cnc2c([nH]c3ccccc32)c1=O` (stereo unspecified), for which the cytotoxicity was -2.1%.

Regarding `COC(=O)CSc1nc(-c2cccs2)ccc1C#N`, the cytotoxicity was 29.9%.

Consider `Cc1nc(NCCNC(=O)c2ccco2)c2c(C)c(C)sc2n1`, for which the cytotoxicity was -13.6%.

For the origin of these results see PubChem BioAssay AID430 (Sanford-Burnham Center for Chemical Genomics, 2006).
